“And” between values parts separate entries of the source, which are not always exact repeats. Equal entries are not always repeated. Records with an inconclusive call do not appear. The source made the active and inactive calls. Rule for the calls, unless noted: active = hit-call score of the fitted dose curve at least 0.9, where 1 is the maximum; inconclusive = response in the unintended direction; inactive = score below 0.9.
Key:
[1] = TOX21_TR_RXR_BLA_Agonist_Followup_viability: Viability Assessment in the Tox21 Thyroid Hormone Receptor beta Retinoid X Receptor alpha (RXRa) Agonism Beta-lactamase (BLA) Follow-Up Assay (AID 2283970)
Method in brief: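 In qHTS format, RXRa-bla HEK293T cells (2,500/well) received compound for 16h. ATP content was then measured with CellTiter-Glo, and responses were fitted bidirectionally relative to DMSO controls.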

[2] = target: Estrogen receptor (Homo sapiens) (UniProt P03372); experiment: CCTE_Deisenroth_AIME_384WELL_LUC_Active: CCTE's 384-well Estrogen Receptor Transactivation Assay with AIME metabolic competence (ERTA luciferase; metabolism positive), Deisenroth Lab (AID 2284030)
Estrogen receptor (Homo sapiens), sequence (P03372 whole entry, looked up): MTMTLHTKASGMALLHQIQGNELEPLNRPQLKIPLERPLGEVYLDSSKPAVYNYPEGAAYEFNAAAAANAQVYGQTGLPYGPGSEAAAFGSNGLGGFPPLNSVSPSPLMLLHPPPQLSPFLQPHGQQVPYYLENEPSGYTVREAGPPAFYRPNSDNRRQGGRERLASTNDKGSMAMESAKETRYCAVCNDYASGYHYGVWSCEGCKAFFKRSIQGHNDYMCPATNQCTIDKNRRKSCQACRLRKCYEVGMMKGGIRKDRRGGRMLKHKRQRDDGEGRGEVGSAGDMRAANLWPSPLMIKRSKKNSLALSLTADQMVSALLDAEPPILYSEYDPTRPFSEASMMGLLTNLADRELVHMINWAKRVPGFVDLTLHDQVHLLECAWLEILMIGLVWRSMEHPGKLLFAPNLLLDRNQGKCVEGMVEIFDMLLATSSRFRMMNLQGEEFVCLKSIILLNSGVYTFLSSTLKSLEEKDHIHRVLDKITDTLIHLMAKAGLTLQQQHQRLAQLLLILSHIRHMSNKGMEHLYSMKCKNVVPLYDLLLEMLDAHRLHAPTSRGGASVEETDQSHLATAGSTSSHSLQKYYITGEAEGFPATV
Method in brief: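 In this metabolism-positive format, a 2-hour exposure to alginate-immobilized rat S9 precedes a 24 hour luciferase transactivation readout in VM7Luc4E2 cells. Dosing spans 10 concentrations from 0.002 to 200 uM.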

[3] = target: Estrogen receptor (Homo sapiens) (UniProt P03372); experiment: CCTE_Deisenroth_AIME_384WELL_LUC_Inactive: CCTE's 384-well Estrogen Receptor Transactivation Assay without AIME metabolic competence (ERTA luciferase; metabolism negative), Deisenroth Lab (AID 2284038);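 note: VM7Luc4E2 breast cells given medium preincubated 2 h with S9-free microspheres; hits raise estrogen receptor luciferase signal so potencies reflect agonists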
Method in brief: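 Chemicals (10-point series, 0.002 - 200 uM) were incubated 2 hours with alginate-water microsphere lids lacking S9, then the conditioned medium was transferred to VM7Luc4E2 breast cells for 24 hour. Luciferase induction was read by bioluminescence, fitted upward relative to 17beta-estradiol.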

[4] = target: Estrogen receptor (Homo sapiens) (UniProt P03372); experiment: CCTE_Deisenroth_AIME_384WELL_LUC_Shift: CCTE's 384-well Estrogen Receptor Transactivation Assay with AIME metabolic competence data shift (ERTA luciferase; difference in metabolism positive and negative), Deisenroth Lab (AID 2284041; active = hit-call score of the fitted dose curve at least 0.9, where 1 is the maximum; inactive = score below 0.9;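 note: shift is response with S9 minus without S9 so positive means metabolism raised ER signal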)
Method in brief: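 Here, parent compounds undergo 2 h phase I metabolism by PB/BNF-induced rat S9 before 24 h transactivation in VM7Luc4E2 cells; the curve models S9-positive minus S9-negative response over a 10-point series.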

[5] = target: Estrogen receptor (Homo sapiens) + Estrogen receptor beta (Homo sapiens) (UniProt P03372+Q92731); experiment: OT_ER_ERaERb_0480: Odyssey Thera (OT) 8-hour HEK293T Protein-Complementation Assay for Estrogen Receptor-alpha/-beta Heterodimer (AID 2283352)
Estrogen receptor (Homo sapiens) + Estrogen receptor beta (Homo sapiens), sequence (P03372 whole entry, looked up, the tested form may be a part): as the sequence (P03372 whole entry, looked up) above
Estrogen receptor (Homo sapiens) + Estrogen receptor beta (Homo sapiens), sequence (Q92731 whole entry, looked up, the tested form may be a part): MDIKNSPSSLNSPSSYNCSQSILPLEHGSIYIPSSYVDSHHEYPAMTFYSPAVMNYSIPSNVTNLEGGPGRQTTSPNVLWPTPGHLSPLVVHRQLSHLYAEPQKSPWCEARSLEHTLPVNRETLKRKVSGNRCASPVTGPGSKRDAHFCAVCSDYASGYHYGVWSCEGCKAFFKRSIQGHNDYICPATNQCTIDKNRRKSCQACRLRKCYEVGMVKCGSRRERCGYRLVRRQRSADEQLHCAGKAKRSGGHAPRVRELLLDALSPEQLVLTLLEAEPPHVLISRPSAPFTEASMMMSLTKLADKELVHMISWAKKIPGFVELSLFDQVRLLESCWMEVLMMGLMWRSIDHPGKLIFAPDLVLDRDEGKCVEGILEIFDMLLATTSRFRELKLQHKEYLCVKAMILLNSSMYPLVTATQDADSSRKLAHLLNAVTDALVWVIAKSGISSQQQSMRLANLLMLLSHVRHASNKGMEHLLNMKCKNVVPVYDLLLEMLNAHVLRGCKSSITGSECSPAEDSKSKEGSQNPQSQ
Method in brief: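 Increase in mean fluorescence intensity, measured by laser scanning plate cytometry, reported ER-alpha/ER-beta LBD complementation in HEK293T cells after 8 h chemical exposure. DMSO served as baseline; basal signal is low, punctate and cytoplasmic.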

[6] = CCTE_Padilla_ZF_144hpf_TERATOSCORE: (Legacy) CCTE's 144 Hour Post-fertilization zebrafish Assay Teratoscore, Padilla Lab (AID 2283679; active = hit-call score of the fitted dose curve at least 0.9, where 1 is the maximum; inactive = score below 0.9;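 note: zebrafish embryos with chorions exposed by immersion from 6-8 hpf to 5 dpf with daily renewal; teratogenicity score from eye scoring of death hatching and malformations at 144 hpf; higher score means more developmental defects relative to DMSO baseline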)
Method in brief: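 Larvae scored by eye at 144 hpf for death, hatching and malformations after a day in clean Hanks'. Before that, daily-renewed exposure at 80 uM (0.4% DMSO, 26C) from roughly 6-8 hpf through 5 dpf, 4 embryos per chemical.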

THRA (gene 7067) = THRA (gene 7067) (UniProt P10827); experiment: TOX21_TRA_COA_Antagonist_Followup_ratio: Tox21 Thyroid Hormone Receptor alpha Antagonism through Coactivator Recruitment Follow-Up Assay, Ratio (AID 2283953)
THRA (gene 7067), sequence (P10827 whole entry, looked up, the tested form may be a part): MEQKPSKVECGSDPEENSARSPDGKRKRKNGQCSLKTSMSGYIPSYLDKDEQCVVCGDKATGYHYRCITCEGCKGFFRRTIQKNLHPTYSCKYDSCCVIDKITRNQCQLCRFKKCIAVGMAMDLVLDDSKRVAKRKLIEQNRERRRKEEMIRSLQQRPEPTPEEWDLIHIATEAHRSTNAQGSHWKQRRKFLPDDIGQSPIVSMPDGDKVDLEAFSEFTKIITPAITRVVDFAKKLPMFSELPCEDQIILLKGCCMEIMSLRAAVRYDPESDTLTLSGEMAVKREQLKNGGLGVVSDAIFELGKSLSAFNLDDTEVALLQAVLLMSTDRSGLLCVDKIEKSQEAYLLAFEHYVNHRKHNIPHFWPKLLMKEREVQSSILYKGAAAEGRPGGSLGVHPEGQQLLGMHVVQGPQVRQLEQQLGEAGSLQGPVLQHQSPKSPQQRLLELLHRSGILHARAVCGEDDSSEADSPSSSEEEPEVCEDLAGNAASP
Method in brief: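 This follow-up to the GH3 luciferase screen checks specificity in a cell-free format. It measures SRC-2 coactivator peptide binding to TRα LBD by TR-FRET and scores loss of ratio signal relative to DMSO.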

THRB (gene 7068) = THRB (gene 7068) (UniProt P10828); experiment: TOX21_TRB_BLA_Antagonist_Followup_ratio: Tox21 Thyroid Hormone Receptor beta Antagonism Beta-lactamase (BLA) Follow-Up Assay, Ratio (AID 2283958)
THRB (gene 7068), sequence (P10828 whole entry, looked up, the tested form may be a part): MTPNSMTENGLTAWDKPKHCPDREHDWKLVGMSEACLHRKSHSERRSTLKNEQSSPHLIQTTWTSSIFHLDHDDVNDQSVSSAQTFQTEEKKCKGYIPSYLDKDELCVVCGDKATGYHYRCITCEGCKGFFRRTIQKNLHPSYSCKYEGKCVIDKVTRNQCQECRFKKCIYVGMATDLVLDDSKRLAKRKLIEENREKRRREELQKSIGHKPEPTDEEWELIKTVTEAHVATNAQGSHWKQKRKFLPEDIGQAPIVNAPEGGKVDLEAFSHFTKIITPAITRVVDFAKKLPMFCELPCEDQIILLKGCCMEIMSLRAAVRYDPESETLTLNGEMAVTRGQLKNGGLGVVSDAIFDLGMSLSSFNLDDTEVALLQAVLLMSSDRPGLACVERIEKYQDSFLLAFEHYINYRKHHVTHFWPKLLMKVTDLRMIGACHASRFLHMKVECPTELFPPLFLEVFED
Method in brief: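 In this antagonist-mode follow-up, a stably integrated GAL4-TRβ LBD fusion drives a UAS-beta-lactamase reporter in HEK293T cells. Loss of ratio signal relative to DMSO after 18 h treatment indicates activity; parallel CellTiter-Glo flags cytotoxicity.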

[7] = target: human Dual Specificity Protein Phosphatase 3 (DUSP3), DUSP3 (gene 1845) (UniProt P51452); experiment: NVS_ENZ_hDUSP3: NovaScreen (NVS) Enzymatic Assay for human Dual Specificity Protein Phosphatase 3 (DUSP3) (AID 2283152);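 note: phosphatase activity of recombinant human DUSP3 on a fluorogenic substrate without cells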
human Dual Specificity Protein Phosphatase 3 (DUSP3), DUSP3 (gene 1845), sequence (P51452 whole entry, looked up): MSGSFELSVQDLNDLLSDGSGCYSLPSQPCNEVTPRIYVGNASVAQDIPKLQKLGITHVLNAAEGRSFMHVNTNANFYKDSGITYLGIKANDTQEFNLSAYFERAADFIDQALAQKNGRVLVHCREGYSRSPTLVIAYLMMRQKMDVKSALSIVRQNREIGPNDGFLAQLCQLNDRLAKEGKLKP
Method in brief: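 Cell-free assay with recombinant human DUSP3 and fluorogenic substrate, read by fluorescence intensity. Primary screen ran duplicate at 25 uM; actives followed up in concentration series; loss of signal versus DMSO scored.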

[8] = target: D(1A) dopamine receptor (Homo sapiens) (UniProt P21728); experiment: NVS_GPCR_hDRD1: NovaScreen (NVS) G Protein-Coupled Receptor Assay for human Dopamine Receptor D1 (DRD1) (AID 2283269)
D(1A) dopamine receptor (Homo sapiens), sequence (P21728 whole entry, looked up): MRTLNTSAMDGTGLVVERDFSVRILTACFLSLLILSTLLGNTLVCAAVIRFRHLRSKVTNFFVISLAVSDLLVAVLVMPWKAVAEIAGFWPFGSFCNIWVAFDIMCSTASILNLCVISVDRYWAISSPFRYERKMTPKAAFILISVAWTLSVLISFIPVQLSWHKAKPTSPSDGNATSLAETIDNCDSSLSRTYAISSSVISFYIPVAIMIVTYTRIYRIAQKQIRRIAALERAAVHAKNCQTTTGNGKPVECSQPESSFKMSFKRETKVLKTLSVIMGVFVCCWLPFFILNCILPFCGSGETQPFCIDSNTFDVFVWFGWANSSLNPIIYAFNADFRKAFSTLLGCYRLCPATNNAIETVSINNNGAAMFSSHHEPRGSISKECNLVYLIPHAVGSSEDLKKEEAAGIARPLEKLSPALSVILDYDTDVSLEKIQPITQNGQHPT
Method in brief: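 HEK293-derived receptor preparation; radioligand competitive displacement; 1 h; filtration + scintillation counting. DMSO = negative control/baseline. Primary: 25 uM, duplicate; secondary: concentration–response for actives.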

DIO3 (gene 1735) = experiment: CCTE_GLTED_hDIO3: CCTE's human Deiodinase 3 (DIO3) Inhibition Assay, Great Lakes Toxicology and Ecology Division (GLTED) Lab (AID 2284055);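 note: potency is for inhibition seen as loss of released iodide signal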
Method in brief: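 Enzyme activity is tracked as iodide release from substrate by recombinant human DIO3 over 3 h with chemical present. A second Sandell-Kolthoff step converts iodide to an absorbance signal, fitted relative to DMSO.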

[9] = TOX21_PR_BLA_Followup_Agonist_viability: Viability Assessment in the Tox21 HEK293 Progesterone Receptor (PR) Agonism Beta-lactamase Follow-Up Assay (AID 2283935);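 note: signal loss means lower viability so actives are cytotoxic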
Method in brief: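 Multiplexed viability counter-screen: ATP-coupled luciferase signal measured after 30 min at room temperature, following 16 hr compound treatment of PR-UAS-bla HEK293T cells grown in charcoal-stripped serum.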

[10] = TOX21_PR_BLA_Followup_Antagonist_viability: Viability Assessment in the Tox21 HEK293 Progesterone Receptor (PR) Antagonism Beta-lactamase Follow-Up Assay (AID 2283936);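 note: hits lower the luminescence signal meaning cytotoxicity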
Method in brief: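 PR-UAS-bla HEK293T cells (3,000/well, 2% charcoal-stripped FBS) given compound plus R5020 agonist, 16 h at 37C. CellTiter-Glo added after bla read, 30 min at room temperature; luminescence loss indicates cytotoxicity.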

[11] = TOX21_PR_LUC_Followup_Antagonist_viability: Viability Assessment in the Tox21 HEK293 Progesterone Receptor (PR) Antagonism Luciferase Follow-Up Assay (AID 2283940)
Method in brief: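 Cellular ATP, measured with luciferase-coupled CellTiter-Glo, served as the viability endpoint after HEK293-PR-A-luc cells were exposed to test compounds for 16 h at 37C.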

[12] = TOX21_PR_LUC_Followup_Agonist_viability: Viability Assessment in the Tox21 HEK293 Progesterone Receptor (PR) Agonism Luciferase Follow-Up Assay (AID 2283941);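 note: loss of signal means cytotoxicity so actives lower viability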
Method in brief: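 Luminescent ATP quantitation (CellTiter-Glo) serves as the read-out; a drop flags cytotoxic compounds. Cells are HEK293-PR-A-luc grown in 10% charcoal-stripped FBS, plated 3,000/well, and exposed to compound for 16 h.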

[13] = target: human CYP19A1, CYP19A1 (gene 1588) (UniProt P11511); experiment: NVS_ADME_hCYP19A1: NovaScreen (NVS) CYP450-related Enzyme Activity (ADME) Assay for human CYP19A1 (AID 2283098)
human CYP19A1, CYP19A1 (gene 1588), sequence (P11511 whole entry, looked up): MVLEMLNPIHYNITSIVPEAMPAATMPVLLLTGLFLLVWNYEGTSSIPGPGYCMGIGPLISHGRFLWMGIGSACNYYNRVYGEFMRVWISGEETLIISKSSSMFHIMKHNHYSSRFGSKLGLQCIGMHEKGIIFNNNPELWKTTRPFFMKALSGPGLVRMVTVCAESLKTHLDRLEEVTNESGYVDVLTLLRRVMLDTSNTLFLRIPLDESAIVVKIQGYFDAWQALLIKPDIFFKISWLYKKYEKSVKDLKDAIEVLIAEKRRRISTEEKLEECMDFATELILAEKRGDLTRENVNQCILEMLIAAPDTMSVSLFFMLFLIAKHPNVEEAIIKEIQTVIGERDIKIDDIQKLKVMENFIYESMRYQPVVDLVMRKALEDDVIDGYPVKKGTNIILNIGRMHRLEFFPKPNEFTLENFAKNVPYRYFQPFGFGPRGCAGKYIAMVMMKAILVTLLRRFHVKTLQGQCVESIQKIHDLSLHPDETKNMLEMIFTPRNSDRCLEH
Method in brief: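 Cell-free enzyme assay with recombinant protein and a specific fluorogenic substrate, read by fluorescence intensity 0.5 h after dosing. Primary screen ran in duplicate at 10 uM; actives were retested in concentration series. Loss of signal versus acetonitrile baseline.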

[14] = CEETOX_H295R_11DCORT: CeeTox H295R High-throughput Steroidogenesis Assay for 11-Deoxycortisol (11DCORT) (AID 2283432; active = hit-call score of the fitted dose curve at least 0.9, where 1 is the maximum; inactive = score below 0.9); conditions: actives raise or lower the signal
Method in brief: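 Adrenal carcinoma line H295R, run per OECD 456 with minor changes, was forskolin-stimulated (10 uM, 48 h) before a 48 h chemical exposure at 0.1% DMSO. Secreted 11-deoxycortisol was quantified by HPLC-MS/MS.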

[15] = CEETOX_H295R_CORTIC: CeeTox H295R High-throughput Steroidogenesis Assay for Corticosterone (CORTIC) (AID 2283437; active = hit-call score of the fitted dose curve at least 0.9, where 1 is the maximum; inactive = score below 0.9;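 note: corticosterone secreted into medium quantified by mass spectrometry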); conditions: actives raise or lower the signal
Method in brief: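 H295R cells were prestimulated 48 h with 10 uM forskolin, then exposed 48 h to test chemical in 0.1% DMSO. Medium corticosterone was MTBE-extracted and quantified by HPLC-MS/MS; bidirectional fit versus DMSO baseline.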

[16] = CEETOX_H295R_CORTISOL: CeeTox H295R High-throughput Steroidogenesis Assay for Cortisol (AID 2283438; active = hit-call score of the fitted dose curve at least 0.9, where 1 is the maximum; inactive = score below 0.9;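 note: cortisol secreted into medium quantified by LC-MS/MS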); conditions: actives raise or lower the signal
Method in brief: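 Human adrenocortical H295R cells (passage ≤10) received test chemicals for 48 h after forskolin priming. Secreted cortisol was measured by LC-MS/MS.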

[17] = CEETOX_H295R_DOC: CeeTox H295R High-throughput Steroidogenesis Assay for DOC (AID 2283439; active = hit-call score of the fitted dose curve at least 0.9, where 1 is the maximum; inactive = score below 0.9); conditions: actives raise or lower the signal
Method in brief: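 Secreted DOC was quantified from H295R media by HPLC-MS/MS after 48 h chemical exposure following 48 h forskolin (10 uM) prestimulation. Values were fitted in both directions relative to DMSO, the negative control and baseline.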

## CC(C)CC(=O)O
[1]
  outcome: inactive

## CCCCCCC1CCC(=O)O1 (configuration not stated)
[2]
  AC50: 0.000244 µM (active)
[3]
  AC50: 0.00129 µM (active)
[4]
  AC50: 0.000196 µM (active)

## C=C1CC[C@H]2C[C@@H]1C2(C)C
[5]
  outcome: inactive

## CC(C)n1c(/C=C/[C@@H](O)C[C@@H](O)CC(=O)O)c(-c2ccc(F)cc2)c2ccccc21
[6]
  AC50: 447 nM (active) and 111 nM (active)
THRA (gene 7067)
  outcome: inactive
THRB (gene 7068)
  outcome: inactive

## CCCCCCCCCCCCCCCCCC[N+](C)(C)C
[7]
  AC50: 7.9 µM (active)
[8]
  AC50: 2.53 µM (active)

## Sc1nc2ccccc2s1
DIO3 (gene 1735)
  AC50: 61.3 µM (active)

## CC1(C)S[C@@H]2[C@H](NC(=O)[C@H](N)c3ccccc3)C(=O)N2[C@H]1C(=O)O
[7]
  AC50: 8.24 µM (active)

## C[C@H]1C[C@H]2[C@@H]3CCC4=CC(=O)C=C[C@]4(C)[C@@]3(F)[C@@H](O)C[C@]2(C)[C@@]1(O)C(=O)CO
[9]
  outcome: inactive
[10]
  outcome: inactive
[11]
  outcome: inactive
[12]
  outcome: inactive

## O=C(OCc1ccccc1)c1ccccc1
[13]
  outcome: inactive

## c1cc[c]([Bi]([c]2ccccc2)[c]2ccccc2)cc1
[9]
  outcome: inactive
[10]
  outcome: inactive
[11]
  outcome: inactive
[12]
  outcome: inactive

## CCO[Si](CCCN)(OCC)OCC
[14]
  outcome: inactive
[15]
  outcome: inactive
[16]
  outcome: inactive
[17]
  outcome: inactive

## CC1=NN(c2cc(Cl)c(S(=O)(=O)O)cc2Cl)C(=O)C1N=Nc1ccc(S(=O)(=O)O)cc1 (configuration not stated)
[13]
  outcome: inactive

## COC(=O)[C@]1(C)CCC[C@@]2(C)[C@H]1CC=C1C=C(C(C)C)CC[C@@H]12
DIO3 (gene 1735)
  AC50: 36 µM (active)

## CN(C)CCC(c1ccc(Cl)cc1)c1ccccn1 (configuration not stated)
[8]
  AC50: 12.1 µM (active)

## c1ccc(CNc2ncnc3nc[nH]c23)cc1
[14]
  outcome: inactive
[15]
  outcome: inactive
[16]
  outcome: inactive
[17]
  outcome: inactive
